Activity calls are given as the source filed them. The calls were made as follows: active = hit-call score of the fitted dose curve at least 0.9, where 1 is the maximum; inactive = score below 0.9.
What follows are compounds tested on Intercellular Adhesion Molecule 1 (ICAM1), ICAM1 (gene 3383) (assay: BSK_hDFCGF_ICAM1: BioMAP Diversity Plus: hDFCGF Assay for Intercellular Adhesion Molecule 1 (ICAM1) Biomarker Activity (AID 2284287)). Details: primary human foreskin fibroblasts.
Experimental: BSK_hDFCGF is a cell-based, multiplexed-readout assay that uses foreskin fibroblast, a human skin primary cell, with measurements taken at 24 hours after chemical dosing in a 96-well plate.BSK_hDFCGF_ICAM1 is an assay component measured in the BSK_hDFCGF assay. It measures ICAM-1 antibody related to regulation of gene expression using ELISA technology.Data from the assay component BSK_hDFCGF_ICAM1 was analyzed at the endpoint, BSK_hDFCGF_ICAM1, in the positive analysis fitting direction relative to DMSO as the negative control and baseline of activity. Using a type of binding reporter, gain or loss-of-signal activity can be used to understand protein changes. To generalize the intended target to other relatable targets, this assay endpoint is annotated to the 'cell adhesion molecules' intended target family, where the subfamily is 'Immunoglobulin CAM'.
The levels of cell surface (or secreted, indicated by the prefix "s") biomarker endpoints were measured by ELISA. Overt cytotoxicity to cells in confluent adherent cultures (all systems other than the BT system) was assessed by measuring total protein levels using sulforhodamine B (SRB) staining in parallel cultures at the time of biomarker measurements, indicated as SRB endpoints. For proliferation assays for adherent cell types, individual cell types are cultured at sub-confluence and relative cell numbers quantified by SRB staining at time points optimized for each system (48 h: 3C and CASM3C systems; 72 h: BT and HDF3CGF systems; 96 h: SAg system). SRB was performed by staining cells with 0.1% SRB after fixation with 10% TCA and reading wells at 560 nm.Viability and proliferation of PBMC (T cells) was quantified by Alamar Blue reduction for the SAg and BT systems. For PBMC viability (referred to as PBMC Cytotoxicity within the assay endpoint names), cells were plated (75,000/well in a 96-well plate) and then chemical samples added for 1 h before addition of activators, SEB and TSST-1 (20 ng/mL final concentration each). Cells were incubated for 90 h. Then, Alamar Blue (20 uL/well) (Invitrogen, Cat DAL1100) was added for 6 h, and the plates were read with a fluorescence microplate reader at 546/580 nm (excitation/emission). For PBMC proliferation, cells were plated and activated as above but incubated for only 16 h prior to addition of Alamar Blue. Plates were read after 6 h.

Compound	outcome
FC(F)C(F)(F)COCC1CO1 (stereo not given)	inactive
FC(F)(F)COC(OCC(F)(F)F)OCC(F)(F)F	inactive
C[Si](C)(C)C(F)(F)C(F)(F)C(F)(F)F	inactive
OCCC(F)(F)C(F)(F)C(F)(F)C(F)(F)F	inactive
FC(F)(F)C(F)(F)C(F)(F)C(F)(F)C(F)(F)C(F)(F)I	inactive
O=S(=O)(O)CCC(F)(F)C(F)(F)C(F)(F)C(F)(F)C(F)(F)C(F)(F)F	inactive
OC(O)(C(F)C(O)(O)C(F)(F)F)C(F)(F)F	inactive
FC(F)=C(F)C(F)(F)C(F)(F)C(F)(F)C(F)(F)C(F)(F)C(F)(F)F	inactive
NCC(F)(F)C(F)(F)C(F)(F)C(F)(F)F	inactive
O=C(Cl)C(F)(F)C(F)(F)C(F)(F)C(=O)Cl	inactive

From PubChem BioAssay (EPA / NIEHS)
